# Compounds with a hit are over-represented: about 0.97% of the library has one in this group of screens.
# TcdB GH inh – TcdB glycohydrolase inhibition | P18177 | TcdB glycohydrolase enzymatic assay, plate reader | inhibition, % at 9.99 µM | hit rate 0.24% among 350,000 | AID 652162; in the data active = inhibition above about 10%
# MazF activator – increases E. coli MazEF RNase cleavage of RNA; activation, % at 20 µM; P0AE70; FAM/BHQ RNA-DNA oligo cleavage fluorescence, 5 h; hit rate 0.32% among 350,000; in the data active = activation above about 50%
# Target sequence (P0AE70 whole entry, looked up): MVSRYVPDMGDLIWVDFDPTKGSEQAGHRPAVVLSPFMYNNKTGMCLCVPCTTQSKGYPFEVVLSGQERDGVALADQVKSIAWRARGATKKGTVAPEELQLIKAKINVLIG
# Mtb bLac sens – beta-lactam sensitization of Mtb H37Rv; M. tuberculosis H37Rv growth with meropenem, percent inhibition; inhibition, % at 25 µM; hit rate 0.27% among 330,000;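 note: growth measured after seven days incubation then overnight dye step; 0% = bacteria only wells and 100% = bacteria with antibiotic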
# RecA intein inh – blocks M. tuberculosis RecA intein splicing | P9WHJ3 | cell-free RecA intein splicing, fluorescence | inhibition, % (no concentration beside the values) | hit rate 0.75% among 290,000; in the data active = inhibition above about 30%;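 note: 0% = vehicle wells and 100% = reference inhibitor control wells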
# UGM FP inh – inhibitors of M. tuberculosis UDP-galactopyranose mutase. inhibition, % at 10 µM. hit rate 0.06% among 320,000. purified UGM, fluorescence polarization probe displacement; in the data active = inhibition above about 10%, passing the limit was not always enough
# Target sequence (P9WIQ1 whole entry, looked up): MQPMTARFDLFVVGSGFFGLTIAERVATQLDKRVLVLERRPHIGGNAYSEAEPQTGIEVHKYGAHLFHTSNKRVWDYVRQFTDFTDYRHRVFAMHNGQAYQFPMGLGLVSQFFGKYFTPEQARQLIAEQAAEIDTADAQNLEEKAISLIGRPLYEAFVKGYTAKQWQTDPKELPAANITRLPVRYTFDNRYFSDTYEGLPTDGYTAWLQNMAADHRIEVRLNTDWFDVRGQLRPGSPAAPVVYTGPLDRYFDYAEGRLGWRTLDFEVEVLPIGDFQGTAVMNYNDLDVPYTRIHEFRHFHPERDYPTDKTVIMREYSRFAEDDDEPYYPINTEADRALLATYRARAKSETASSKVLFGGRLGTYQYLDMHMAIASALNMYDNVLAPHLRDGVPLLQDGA
# Rv3671c inh – Rv3671c (M. tuberculosis) protease inhibition; inhibition, % at 5.96 µM; hit rate 0.048% among 320,000; in the data active = inhibition above about 38%;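 note: extracellular domain of Rv3671c used as enzyme; 0% = enzyme with DMSO and 100% = no enzyme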
# GFP chromophore – counter-screen GFP chromophore formation inhibition. cell-free GFP chromophore formation, fluorescence. shares compounds with RecA intein inh. hit rate 83% among 2,100. EC50, µM
# An asterisk follows results filed as active; / = not tested or not shown. Unless noted, the rule behind the calls is not given here.
SMILES,TcdB GH inh,MazF activator,Mtb bLac sens,RecA intein inh,UGM FP inh,Rv3671c inh,GFP chromophore
COc1ccc(NC(=O)N(C)C[C@@H]2Oc3c(NC(=O)NC(C)C)cccc3C(=O)N([C@H](C)CO)C[C@@H]2C)cc1,-7,/,/,/,/,/,/
O=C(C[C@@H]1CC[C@@H]2[C@H](COC[C@H](O)CN2Cc2nccs2)O1)NCc1ccc(Cl)cc1,0,/,/,/,/,/,/
CO[C@H]1CN(C)C(=O)c2cc(NC(=O)c3cccc(F)c3)ccc2OC[C@@H](C)N(CC2CC2)C[C@@H]1C,0,/,/,/,/,/,/
COCC(=O)Nc1ccc2c(c1)OC[C@@H](C)N(C(=O)NC(C)C)C[C@@H](C)[C@@H](OC)CN(C)C2=O,-1,/,/,/,/,/,/
C/C(CC(=O)Nc1ccccn1)=N\NC(=O)c1ccccc1,/,/,0,11,1,3,/
O=C(Nc1ccc(Cl)cc1)C(Cl)C(=O)c1ccccc1 (configuration not stated),1,2,2,46*,1,-4,38*
CCOc1ccc(N2C(=O)/C(=C\c3ccc(O)c(OC)c3)S(=O)(=O)C2c2cccc([N+](=O)[O-])c2)cc1 (configuration not stated),1,-2,-9,88*,1,-2,2.5*
O=C(CCN1C(=O)/C(=C/c2cccs2)SC1=S)Nc1cccc(O)c1,1,9,4,36*,-2,-15,>38
CCOC(=O)CSc1nc2sc3c(c2c(=O)n1-c1ccc(OCC)cc1)CCN(C)C3,-1,14,13,15,0,-4,/
O=C1C(Cl)=C(NCc2cccnc2)C(=O)c2ccccc21,0,3,84,76*,2,-76,9.4*
C[C@H]1CN([C@@H](C)CO)C(=O)Cc2cc(NC(=O)C3CCCCC3)ccc2O[C@H]1CN(C)Cc1ccc(C(F)(F)F)cc1,0,/,/,/,/,/,/
CN1C(=O)/C(=N\OC(=O)c2cccc3ccccc23)c2ccccc21,-1,6,15,38*,0,-6,32*
O=C(C[C@H]1CC[C@@H]2[C@H](COC[C@@H](O)CN2S(=O)(=O)c2cccc(F)c2)O1)NC1CCC1,-1,/,/,/,/,/,/
CC(C)c1ccc(S(=O)(=O)/N=C2\C=C(NS(=O)(=O)c3ccccc3)C(=O)c3ccccc32)cc1,-3,14,14,45*,3,-83,6.7*
O=C1CCN(S(=O)(=O)c2ccccc2)N1,/,6,-1,43*,3,-9,33*
Cc1nn(-c2ccccc2)c2c1C(c1ccccc1)C(C#N)=C(N)O2 (configuration not stated),/,5,8,54*,0,-130,29*
CCO/C=C1/C(=O)N(Cc2ccccc2)C(=O)c2ccccc21,2,6,2,36*,-2,-104,>12
Cc1ccc(S(=O)(=O)Nc2ccc(O)c3ccccc23)c(C)c1,0,-20,4,97*,0,/,0.23*
O=C(CCl)N(c1ccccc1)c1c[nH]c2ccccc12,/,1,100,82*,0,-3,8.3*
C[C@@H]1CN([C@@H](C)CO)C(=O)c2cc(NS(=O)(=O)c3ccccc3)ccc2O[C@@H]1CN(C)S(=O)(=O)c1cn(C)cn1,0,/,/,/,/,/,/
CCOC(=O)c1c(NC(=O)CSc2nnc(-c3c[nH]c4ccccc34)n2CCOC)sc2c1CCCC2,2,-4,1,32*,-3,-9,>38
Cc1nn(Cc2ccccc2)c2c1C(c1cccnc1)C(C#N)=C(N)O2 (configuration not stated),/,14,-7,73*,-2,-1,13*
c1ccc(-c2nnsc2-c2ccccc2)cc1,-1,1,-15,2,0,-6,/
COCC(=O)N1C[C@H](C)[C@H](OC)CN(C)C(=O)c2ccc(NC(=O)C3CCC3)cc2OC[C@@H]1C,1,/,/,/,/,/,/
CCOc1cc(/C=C2\C(=O)N(c3ccc(C(N)=O)cc3)N=C2C)ccc1OC(=O)c1cccs1,/,-9,89,94*,-3,-189,3.3*
SMILES,TcdB GH inh,MazF activator,Mtb bLac sens,RecA intein inh,UGM FP inh,Rv3671c inh,GFP chromophore
CCC(=O)Nc1ccc2c(c1)C(=O)N(C)[C@H]1CC[C@H](CC(=O)N3CCc4ccccc4C3)O[C@@H]1CO2,0,/,/,/,/,/,/
CCOc1ccccc1Oc1coc2cc(OC(=O)c3ccco3)ccc2c1=O,/,-14,5,33*,3,-7,>38
CCOc1cc(/C=N/O)ccc1OS(=O)(=O)c1ccc(C)cc1,/,1,-3,2,-1,-1,/
CC1=NN(c2ccc(C(=O)O)cc2)C(=O)/C1=C\c1ccc(OC(=O)c2cccs2)cc1,-7,15,98,93*,2,-195,2.6*
CC(C)OC(=O)N(C)C[C@@H]1OCc2cn(nn2)CCCC(=O)N([C@@H](C)CO)C[C@@H]1C,0,/,/,/,/,/,/
COC(=O)C1=C(C)N(Cc2ccco2)C(=O)/C1=C\c1ccc([N+](=O)[O-])cc1,0,-62,60,9,1,5,/
CC(C)[n+]1ccn(C2=C([O-])c3ccccc3C(=O)/C2=N\S(=O)(=O)c2ccccc2)c1,-1,-8,-1,31*,-4,-44,21*
C=CCn1c(C)cc(C(=O)COC(=O)CCc2cc(OC)c(OC)c(OC)c2)c1C,12*,14,-8,/,1,5,/
CC(=O)Nc1ccc(NC(=O)CC(c2ccccc2)c2ccccc2)cc1,1,9,-7,-1,-2,-6,/
C[C@H]1CN([C@@H](C)CO)C(=O)c2cc(NC(=O)c3ccncc3)ccc2O[C@H]1CN(C)Cc1ccncc1,1,/,/,/,/,/,/
CCCc1nn(C)c2c1C(c1cccnc1)C(C#N)=C(N)O2 (configuration not stated),/,0,-9,60*,-2,-6,24*
Nc1ccc(NC(=S)Nc2ccccc2)cc1,0,5,6,0,-4,/,/
COc1ccc(Cn2c(/C=C/c3ccccc3)nc3ccccc32)cc1,/,3,19,10,0,-8,/
CC1CCC(C(C)C)C(OC(=O)Cn2c(COc3ccccc3)[n+](C)c3ccccc32)C1 (configuration not stated),3,-19,99,15,1,-5,/
Oc1[nH]c2ccc(Br)cc2c1N=Nc1ccc(F)cc1,0,564*,42,-10,18*,-1,/
O=C(Nc1ncc([N+](=O)[O-])s1)c1ccc2c(c1)OCO2,2,-6,13,31*,4,-6,/
O=C(COc1ccccc1C(=O)Nc1ccccc1)c1ccc(Br)cc1,-1,-14,-2,-3,0,-13,/
O=c1c2ccccc2nc(-c2ccccc2)n1-c1ccccc1O,2,8,3,-1,-1,-3,/
CC1=CC(C)(C)N2C(=O)C(=Nc3ccc(O)cc3)c3cccc1c32,2,11,18,39*,-1,-30,>38
O=C(C[C@@H]1CC[C@H]2[C@@H](COC[C@@H](O)CN2C(=O)c2ccc(F)cc2)O1)Nc1nccs1,-2,/,/,/,/,/,/
O=C1C(Cl)=C(N2CCCCCC2)C(=O)N1c1ccccc1,/,-2,-3,36*,2,-2,28*
C[C@@H]1CN([C@@H](C)CO)C(=O)Cc2cc(NS(=O)(=O)c3ccccc3)ccc2O[C@@H]1CN(C)S(=O)(=O)c1cn(C)cn1,-1,/,/,/,/,/,/
O=[N+]([O-])c1ccc(N=Nc2c(O)[nH]c3ccc(F)cc23)cc1,0,-24,8,0,0,-4,/
